GLP1R inv ag: inverse agonists of human GLP-1 receptor. HEK293 GLP-1R CRE-luciferase, luminescence, 24 h; GLP-1R form is constitutively active. Potency, µM (titrated, usually from 38.3 µM), usual class: inhibitors. actives 1.6% (n = 410,000); further: nearly all actives have a fitted effect of over 55% in size
Target sequence (P43220 whole entry, looked up): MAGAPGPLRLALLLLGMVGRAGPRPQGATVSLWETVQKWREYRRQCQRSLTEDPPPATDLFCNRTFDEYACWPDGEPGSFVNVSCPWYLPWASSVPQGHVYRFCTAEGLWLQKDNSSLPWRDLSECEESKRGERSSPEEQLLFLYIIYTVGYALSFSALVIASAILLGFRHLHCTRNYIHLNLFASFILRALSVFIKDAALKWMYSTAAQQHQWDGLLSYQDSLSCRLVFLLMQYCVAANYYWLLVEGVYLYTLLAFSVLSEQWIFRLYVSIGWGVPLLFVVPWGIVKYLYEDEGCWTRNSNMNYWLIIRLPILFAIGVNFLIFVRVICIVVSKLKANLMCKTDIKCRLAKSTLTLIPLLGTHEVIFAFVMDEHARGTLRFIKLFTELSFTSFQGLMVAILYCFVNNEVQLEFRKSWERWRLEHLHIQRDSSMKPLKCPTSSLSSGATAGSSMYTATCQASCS
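qHTS in 1536-well format: reporter HEK293 cells expressing constitutive GLP-1R activity in DMEM + 10% Nu serum, 24 hr with compounds at 37 deg C, luminescence read after 12 min with detection reagent.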
HEK293 tox: cytotoxic in the GLP-1 receptor inverse agonist counter-screen; HEK293 cAMP-luciferase reporter cells, luminescence, 24 h; Potency, µM (series often up to 38.3 µM), actives largely listed as inhibitors; actives 0.13% (n = 410,000); AID 624418;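 further: loss of luciferase light is scored as toxicity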
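Cells in DMEM/10% Nu serum/1% pen-strep, 1536-well format. Pre-incubated 12 h, dosed with 23 nL compound, incubated a further 24 h. Luciferase detection, 12 min at room temp, luminescence.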
LDHA inh: inhibitors of human lactate dehydrogenase A. purified LDHA, NADH/diaphorase-resazurin fluorescence; stronger effect = lower value. actives 0.15% (n = 480,000). P00338. activity change, % (values are at about 110 or 230 µM); in the data active means activity change below about -30%; inconclusive means mostly about -25% to -30%
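Enzyme activity of human lactate dehydrogenase 5 (2 nM; 0.06 mM NADH, 0.2 mM pyruvate, 5 min, RT) is measured via a resazurin/diaphorase fluorescence readout of residual NADH.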
p53 reactivation: restores transcriptional activity of mutant p53 | actives 0.063% (n = 320,000) | Potency, µM (highest dose often 92.2 µM), most hits filed as activators | H1299 p53-A138V BP100-luciferase reporter, luminescence, 24 h; further: nearly all actives have a fitted effect of over 45% in size
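p53-null H1299 cells stably carrying temperature-sensitive p53-A138V and a BP100-luciferase reporter were pinned with compounds (4-point, 1:5 series) and held 24 hrs at 37 deg C. Luminescence was read 10 min after detection reagent.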
GLP1R ag: activates the human GLP-1 receptor. P43220. HEK293 GLP-1R CRE-luciferase, luminescence, 4-6 h; cells express a hypersensitive GLP-1R form. Potency, µM (titrated, usually from 45.6 µM), hits mostly activators. actives 0.007% (n = 380,000). AID 624172
ClpP mod: qHTS Assay for Activators of ClpP; ATP-dependent Clp protease proteolytic subunit (Bacillus subtilis (strain 168)), P80244; purified B. subtilis ClpP, FRET peptide cleavage, 20 min; Potency, µM (top dose mostly 57.5 µM); actives 1.9% (n = 340,000); AID 651965, 2013; active means well fitted falling curve with a large enough effect; inconclusive means small, poorly fitted or top-dose-only effect; inactive means no such curve, though single readings can be large or run the other way; further: the source files actives as falling curves though it sought activators and does not explain the sign; nearly all actives have a fitted effect of over 65% in size
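Purified B. subtilis ClpP, 10 microg/mL final in Tris/HCl pH8 with KCl, BSA, glycerol and Tween-20, cleaved an Abz/nitrotyrosine-quenched decapeptide. Fluorescence (ex 320, em 430) was read at 0 and 20 min at room temperature. Delta was normalized to 5.8 microM ADEP and DMSO/no-enzyme controls.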
A number is an active result; – = inactive; ? = inconclusive; · = no result shown; [ ] = dose if it differs, or a comment. Rows were chosen to be rich in hits. Some 2.9% of all compounds tested hit in one or more screens of this group. Unless noted, the call rests on the fitted dose curve; in most records, active means well fitted curve in the direction sought with a large enough effect; inconclusive means small, poorly fitted or top-dose-only effect, or another doubt; inactive means no such curve, though single readings can be large; an effect the other way counts as inactive or inconclusive.

SMILES	GLP1R inv ag	HEK293 tox	LDHA inh	p53 reactivation	GLP1R ag	ClpP mod
O=C(COc1ccc(S(=O)(=O)N2CCOCC2)cc1)NCC1CCCO1 (centres undefined)	–	–	–	·	–	–
CC(C)n1ncc2c(C(=O)O)cc(C3CC3)nc21	–	–	–	–	–	–
COc1cc(OC)c(NC(=O)Cn2cnc3sc(C)c(S(=O)(=O)N4CCC(C)CC4)c3c2=O)cc1Cl	–	–	–	·	·	–
COc1ccc(NC(=O)/C=C/c2cc(Br)ccc2OC)cc1	?	–	–	–	–	–
N#Cc1cc(-c2cccc(Cl)c2)c[nH]c1=O	–	–	–	–	–	22µM
Cc1ccc(-c2csc3ncnc(SCC(=O)c4ccc5c(c4)OCCO5)c23)cc1	–	–	–	–	–	–
Cc1oc(C(=O)O)cc1COc1ccc2c3c(c(=O)oc2c1)CCC3	–	–	–	–	–	28µM
COc1cc(OC)c(C(=O)NCC2CCCO2)cc1OC (centres undefined)	–[0.307 µM]	–[0.307 µM]	–	–	–	–
COc1ccc(Nc2ncnc3c2c(C)c(C)n3CCCN(C)C)cc1	11µM	–	–	–	–	·
Cc1ccc(NC(=O)CN2CC(C)SC2=NC2CCCCC2)cc1 (centres undefined)	11µM	?	–	–	–	–
